Consider 43 compounds from article PMC4336329 (PLoS ONE, 2015).

In all, about 310,000 compounds went through this assay and about 14,000 (4.5%) showed an effect of 50% or more. Effects have a minus sign here. The entries come from a sample that favours strong results as a whole.
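Also: peak tail current of the secondary pulse compared with the same well before compound.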

Chain of human ether-à-go-go-related gene (hERG) potassium channel (Q12809 whole entry, looked up): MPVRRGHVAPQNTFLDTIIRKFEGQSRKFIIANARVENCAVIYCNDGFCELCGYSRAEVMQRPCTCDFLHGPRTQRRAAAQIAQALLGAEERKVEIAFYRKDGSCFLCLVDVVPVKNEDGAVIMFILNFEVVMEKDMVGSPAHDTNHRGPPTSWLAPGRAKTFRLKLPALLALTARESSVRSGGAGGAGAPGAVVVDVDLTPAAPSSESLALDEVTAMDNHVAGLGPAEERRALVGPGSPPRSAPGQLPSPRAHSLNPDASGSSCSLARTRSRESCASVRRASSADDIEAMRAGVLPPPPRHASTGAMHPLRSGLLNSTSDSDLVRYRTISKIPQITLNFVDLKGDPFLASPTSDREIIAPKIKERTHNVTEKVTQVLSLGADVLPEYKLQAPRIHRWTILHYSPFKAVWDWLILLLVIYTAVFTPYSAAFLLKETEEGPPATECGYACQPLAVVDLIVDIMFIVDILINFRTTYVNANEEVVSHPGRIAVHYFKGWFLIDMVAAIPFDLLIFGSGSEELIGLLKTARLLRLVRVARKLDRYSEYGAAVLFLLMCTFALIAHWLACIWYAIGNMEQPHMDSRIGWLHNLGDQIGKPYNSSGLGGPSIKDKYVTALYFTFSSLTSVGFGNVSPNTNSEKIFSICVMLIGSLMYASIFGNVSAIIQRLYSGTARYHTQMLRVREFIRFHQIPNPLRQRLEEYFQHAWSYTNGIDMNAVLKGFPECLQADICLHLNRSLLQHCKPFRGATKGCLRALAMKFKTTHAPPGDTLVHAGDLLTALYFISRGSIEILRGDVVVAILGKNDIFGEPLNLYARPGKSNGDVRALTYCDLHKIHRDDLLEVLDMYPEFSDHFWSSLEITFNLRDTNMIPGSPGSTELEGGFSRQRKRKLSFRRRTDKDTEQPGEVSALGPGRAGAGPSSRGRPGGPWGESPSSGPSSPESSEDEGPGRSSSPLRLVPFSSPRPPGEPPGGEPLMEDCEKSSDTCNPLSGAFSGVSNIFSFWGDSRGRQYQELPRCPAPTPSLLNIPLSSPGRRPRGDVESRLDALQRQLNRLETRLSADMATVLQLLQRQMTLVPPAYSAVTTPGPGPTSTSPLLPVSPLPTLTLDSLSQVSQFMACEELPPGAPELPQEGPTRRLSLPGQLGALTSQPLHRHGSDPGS

This assay has as its target human ether-à-go-go-related gene (hERG) potassium channel (human, UniProt Q12809). Kind of assay: primary screen, population patch clamp on CHO cells stably expressing hERG; higher = less effect of the substance.
Regarding `Cc1ccc(C(=O)NCCNC(=O)c2ccc(C)nc2)cc1`, the “hERG current change (%, negative = inhibition) at 10uM” value is 5.21%. Turning to `O=C(Nc1ccc(Cl)cc1)Nc1cc(S(=O)(=O)N2CCOCC2)ccc1N1CCCC1`, the “hERG current change (%, negative = inhibition) at 10uM” value is on record as -54.5%. As to `CC(C#N)Sc1ncnc2sc3c(c12)CCC3` (stereo not shown), the “hERG current change (%, negative = inhibition) at 10uM” value was 0.835%. For the compound `CSc1ccc(/C=N\NC(=O)CNc2ccc(C)cc2)cc1`, the “hERG current change (%, negative = inhibition) at 10uM” value is listed as -2.08%.

Consider `COc1cc(OC)cc(C(=O)NC2CCSC2=O)c1` (stereo not shown), for which the “hERG current change (%, negative = inhibition) at 10uM” value is listed as -5.55%.

On to `COc1ccc2c(C)cc(N3CCN(Cc4ccccc4)CC3)nc2c1`, for which the “hERG current change (%, negative = inhibition) at 10uM” value is -29.6%.

For `CCN1CCN(c2nc(-c3ccncc3)nc3ccccc23)CC1`, the “hERG current change (%, negative = inhibition) at 10uM” value was -77.8%. As to `CCOC(=O)c1c(NCc2ccc3c(c2)OCO3)c2ccccc2[nH]c1=O`, the “hERG current change (%, negative = inhibition) at 10uM” value is on record as -10.8%. For `Cc1nn(-c2ccc(F)cc2)c(C)c1CN1CCN(CCc2ccccc2)C(CCO)C1` (stereo not shown), the “hERG current change (%, negative = inhibition) at 10uM” value is -67.5%. For `CCOC(=O)N1CCN(C(=O)CN(C)S(=O)(=O)c2ccc(Cl)cc2)CC1`, the “hERG current change (%, negative = inhibition) at 10uM” value is 8.13%. For `OC1(C(F)(F)F)CC(c2ccc3ccccc3c2)=NO1` (stereo not shown) the value was 4.45%; for `CN1C[C@@H]2C(c3ccccc3)C3(c4ccc(C#N)cc4)CC2(C3)[C@H]1c1ccccc1` (stereo partly shown), -32.5%; for `Cc1cc(C)c(C(CC(=O)c2cccs2)C(C#N)C#N)c(C)c1` (stereo not shown), -23.9%. Take `COc1ccc(NC(C)=O)cc1CNC(=O)CN1CCOCC1`: the “hERG current change (%, negative = inhibition) at 10uM” value is recorded as 19.1%.

With `CCC1(c2ccccc2)NC(=O)N(CC(=O)Nc2cc(S(=O)(=O)N3CCCCC3)ccc2OC(C)C)C1=O` (stereo not shown), the “hERG current change (%, negative = inhibition) at 10uM” value is given as -5.02%. For the compound `COc1cccc(C(=O)NCCS(=O)(=O)NCc2ccc(Cl)cc2)c1`, the “hERG current change (%, negative = inhibition) at 10uM” value was -36.5%. As for `Cc1cccc(C)c1Nc1nnc(SCC(=O)NC2CCS(=O)(=O)C2)s1` (stereo not shown), the “hERG current change (%, negative = inhibition) at 10uM” value is 1.96%. Next, `Cc1cccc(/C=N/NC(=O)C2CCCNC2=O)c1` (stereo not shown): 19%; `Cc1ccc(-c2nn(-c3ccccc3)cc2CO)o1`: -0.28%; `CSCC[C@H](NC(=O)OC(C)(C)C)C(=O)N/N=C/c1cc2ccc(C)cc2nc1Cl`: -7.13%.

`COc1ccc(Nc2cc(C)c3ccccc3n2)cc1`: the “hERG current change (%, negative = inhibition) at 10uM” value is given as 4.57%.

For the compound `Cc1ccc(Cn2nc(C)c(NC(=O)CCCn3nc([N+](=O)[O-])c(Cl)c3C)c2C)cc1`, the “hERG current change (%, negative = inhibition) at 10uM” value is given as -50.7%. For `O=C(N1CCCCC1)N1CCN(S(=O)(=O)c2cccc([N+](=O)[O-])c2)CC1` the value was -15.8%; for `Cn1cc(S(=O)(=O)N2CCCC2)cc1C(=O)NCc1ccc(Cl)cc1`, 2.02%. For `Cc1ccc(NC(=O)N2C(=O)C3(OCCO3)c3ccccc32)cc1` the value was 18.2%; for `COc1ccc(/C=C/C(=O)Nc2ccc(NC(C)=O)cc2)cc1S(=O)(=O)N1CCOCC1`, 1.65%. For `Cc1cc(C)nc(-n2nc(C)c(Sc3ccc(F)cc3)c2N)n1` the value was -61.7%; for `O=C(NC1CCCCCC1)c1ccc(CS(=O)(=O)Cc2ccc(F)cc2)o1`, 3.52%. On to `Cn1c(=O)cc(SCC(=O)NCCCN2CCN(c3ccc(F)cc3)CC2)c2ccccc21`, for which the “hERG current change (%, negative = inhibition) at 10uM” value is recorded as -69.2%. Next, `Cl.N=c1n(CCO)c2ccccc2n1Cc1ccccc1Cl`: -20%. For `O=C(O)c1ccc(S(=O)(=O)N2CCC(n3nnc4cc(C(F)(F)F)ccc43)CC2)cc1` the value was -37.7%. Regarding `CCOc1ccc(CNc2ncc(-c3ccccc3)n2C)cc1`, the “hERG current change (%, negative = inhibition) at 10uM” value worked out at -38.9%. For `CCCCN(C)C(=S)Nc1ccc2nc(N3CCN(CC)CC3)cc(C)c2c1`, the “hERG current change (%, negative = inhibition) at 10uM” value is recorded as -78.9%. Regarding `CCOc1ccc(-c2cc(C)[n+](CCc3ccc(OC)c(OC)c3)c(-c3ccc(OCC)cc3)c2)cc1.[O-][Cl+3]([O-])([O-])[O-]`, the “hERG current change (%, negative = inhibition) at 10uM” value was -83.1%.

As to `c1ccc(CNc2ncnc3sc4c(c23)CCCC4)nc1`, the “hERG current change (%, negative = inhibition) at 10uM” value is -27.4%. Next, `COCCOCC(O)CN1CCN(c2ccccc2)CC1.O=C(O)C(=O)O` (stereo not shown): -3.37%; `CCOC(=O)Cn1c(=NC(=O)c2cccs2)sc2cc(C(=O)OC)ccc21`: 17.4%; `CC1CC(=O)Nc2ccccc2N1S(=O)(=O)c1cccc(F)c1` (stereo not shown): 9.89%. For `Cc1ccc(C(C)C)cc1OCCOCCN1CCCC1` the value was -38.9%; for `Cc1ccc(C(C(=O)NCC2CCCO2)N(Cc2ccccc2)C(=O)c2ccc(-c3ccccc3)[nH]2)o1` (stereo not shown), -7.63%; for `Cc1cc(OC(C)C(=O)NCCCn2ccnc2)c2c(C)cc(=O)oc2c1` (stereo not shown), -15.4%.

Consider `COc1cccc(CC(=O)OCC(=O)N(C)CC(=O)Nc2ccc(F)cc2)c1`, for which the “hERG current change (%, negative = inhibition) at 10uM” value was -9.44%. Consider `COc1cc(OC)cc(C(=O)NCC(=O)N2CCCCC2)c1`, for which the “hERG current change (%, negative = inhibition) at 10uM” value is given as 9.25%.
